# Source: PubChem BioAssay AID1259420 (Broad Institute, 2018)
# About 250 (25%) of roughly 1,000 compounds were called active. About 31% were inconclusive and are not listed. Not all results are given here. Entries with a potency or affinity are not part of this list. Values without a mark were called inactive. How the calls were made is not given here.
# Experiment: compound activity on host-cell Toxoplasma growth – dose response (AID 1259420);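 further: host cells were HeLa; final incubation lasted 72 hours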
# Conditions: Toxoplasma gondii growth in host cells, no IFN-gamma
compound,measurement,setting,value
C[C@H]1[C@H](NC(=O)/C(=N\OC(C)(C)C(=O)O)c2csc(N)n2)C(=O)N1S(=O)(=O)O,max activity,at 19.5 µM unless noted,-8.75% [at 1.35 µM]
CCc1cnc(N2[C@@H](C#N)[C@@H](c3ccc(C4=CCCCC4)cc3)[C@@H]2CO)s1,max activity,at 19.5 µM unless noted,-7.27%
OC[C@H]1[C@H](c2ccc(C#Cc3ccccc3F)cc2)[C@H]2CN(CC3CCOCC3)CCCCN21,max activity,at 19.5 µM unless noted,7.1% [at 0.16 µM]
OC[C@@H]1[C@@H](c2ccc(C#Cc3ccccc3F)cc2)[C@H]2CN(CC3CCOCC3)CCCCN12,max activity,at 19.5 µM unless noted,24.4%
CCc1cnc(N2[C@H](C#N)[C@@H](c3ccc(C#Cc4ccccc4F)cc3)[C@H]2CO)s1,max activity,at 10 µM,8.24%
same,max activity,at 19.5 µM,32.4%
CCS(=O)(=O)N1[C@H](CO)[C@@H](c2ccc(C#Cc3ccccc3F)cc2)[C@@H]1C#N,max activity,at 19.5 µM unless noted,10.1% [at 2.35 µM]
CCS(=O)(=O)N1CC(=O)N2[C@H](CO)[C@@H](c3ccc(-c4cccc(F)c4)cc3)[C@@H]2C1,max activity,at 0.6 µM,7.66%
same,max activity,at 1.2 µM,-9.75%
CCC(=O)N1CC(=O)N2[C@@H](CO)[C@@H](c3ccc(C#CCC(C)C)cc3)[C@@H]2C1,max activity,at 19.5 µM unless noted,8.67% [at 0.3 µM]
O=C(NC1CCCCC1)N1C[C@@H]2N[C@H](C1)C2c1ccc(-c2ccc(F)cc2)cc1 (stereo partly drawn),max activity,at 19.5 µM unless noted,22.3% [at 10 µM]
COC[C@@H]1CN(CC2CC2)C[C@@]12CCN(CCc1ccccc1)C2,max activity,at 19.5 µM unless noted,18.3%
N#Cc1cccc(-c2ccc3c(c2)[C@@H]2[C@@H](CCN2C(=O)c2ccccc2F)[C@@H](CO)N3)c1,max activity,at 19.5 µM unless noted,-14.2% [at 1.2 µM]
Cc1ccccc1S(=O)(=O)N1CCCCN2[C@H](CO)[C@H](c3ccc(C#CCN(C)C)cc3)[C@H]2C1,max activity,at 19.5 µM unless noted,8.8%
CCN1CC(C(=O)O)CN2CCN(C(=O)c3ccncc3F)CC2C1 (stereo not drawn),max activity,at 19.5 µM unless noted,-9.96% [at 1.2 µM]
CC[C@H](C(=O)N1CCCC[C@H]1C(=O)O[C@H](CCc1ccc(OC)c(OC)c1)c1cccc(OCC(=O)NCCNC(=O)COc2cccc([C@@H](CCc3ccc(OC)c(OC)c3)OC(=O)[C@@H]3CCCCN3C(=O)[C@@H](CC)c3cc(OC)c(OC)c(OC)c3)c2)c1)c1cc(OC)c(OC)c(OC)c1,max activity,at 19.5 µM unless noted,-10.8% [at 5 µM]
C1=CC[C@H]2CN(c3ncnc4[nH]ccc34)C[C@H]2C1,max activity,at 19.5 µM unless noted,15.7% [at 10 µM]
CCN1CCn2c(-c3cccc(F)c3)cnc2C12CCN(c1ncccn1)CC2,max activity,at 19.5 µM unless noted,-16.6% [at 2.6 µM]
FC(F)(F)C1CN(c2cc(-c3ccccc3)nc3ccccc23)CCO1 (stereo not drawn),max activity,at 19.5 µM unless noted,-8.74% [at 1.2 µM]
C/C=C/c1ccc(C2[C@H]3CNC[C@@H]2N3Cc2ccc3c(c2)OCO3)cc1 (stereo partly drawn),max activity,at 19.5 µM unless noted,11.3%
Fc1ccc(F)c(CN2[C@@H]3CNC[C@H]2C3c2ccc(-c3ccncc3)cc2)c1 (stereo partly drawn),max activity,at 0.16 µM,-17.4%
same,max activity,at 10 µM,-4.19%
C[C@@H]1CN([C@@H](C)CO)C(=O)Cc2cc(NS(=O)(=O)c3ccc(Cl)cc3)ccc2O[C@@H]1CN(C)C(=O)Nc1ccc(C(F)(F)F)cc1,max activity,at 19.5 µM unless noted,23.3%
CC(C)N1CCC(c2ccnc3c(C(=O)N4CCCN(C)CC4)ncn23)CC1,max activity,at 19.5 µM unless noted,-10.4% [at 5 µM]
COCC(=O)N1[C@H](C#N)[C@H](c2ccc(C#CCC3CCCC3)cc2)[C@@H]1CO,max activity,at 19.5 µM unless noted,6.51% [at 10 µM]
N#C[C@H]1[C@@H](c2ccc(-c3cccc(F)c3)cc2)[C@H](CO)N1C(=O)NC1CCCC1,max activity,at 1.2 µM,-11.5%
same,max activity,at 19.5 µM,14.4%
N#C[C@@H]1[C@@H](c2ccc(C#Cc3cccnc3)cc2)[C@@H](CO)N1C(=O)NC1CCCCC1,max activity,at 19.5 µM unless noted,-10.9%
N#C[C@@H]1[C@H](c2ccc(-c3cccc(F)c3)cc2)[C@@H](CO)N1C(=O)NC1CCCC1,max activity,at 19.5 µM unless noted,22.7%
N#C[C@H]1[C@H](c2ccc(-c3cccc(F)c3)cc2)[C@H](CO)N1C(=O)NC1CCCC1,max activity,at 19.5 µM unless noted,27.1%
C/C=C/c1ccc([C@H]2[C@H](CO)N3C(=O)CN(C(=O)NC4CCCCC4)C[C@@H]23)cc1,max activity,at 19.5 µM unless noted,-12.8%
CCC(C)NC(=O)Cn1c(=O)c(S(=O)(=O)c2ccccc2)cc2ccccc21 (stereo not drawn),max activity,at 19.5 µM unless noted,-6.38% [at 1.2 µM]
COc1ccc(CN2C[C@@H]3CN(Cc4cnn(C)c4)C[C@H]3C2=O)cc1,max activity,at 19.5 µM unless noted,-13% [at 10 µM]
Cc1cccc(S(=O)(=O)N2C[C@H]3[C@@H](c4ccccc42)[C@@H](CO)N3C(=O)c2ccccc2)c1,max activity,at 19.5 µM unless noted,6.73% [at 0.16 µM]
COCCC(=O)N1C[C@H](OCc2ccccn2)[C@@H]2COC[C@@H]21,max activity,at 19.5 µM unless noted,-16.7% [at 0.3 µM]
Oc1cccc(-c2nccn2-c2cccc(-c3ccn[nH]3)c2)c1,max activity,at 19.5 µM unless noted,-6.88% [at 10 µM]
O=S(=O)(Cc1ccccc1)N1CC2CN(Cc3cccc(Cl)c3)CC2C1 (stereo not drawn),max activity,at 19.5 µM unless noted,19.1%
Cc1ccccc1-c1ccc([C@H]2[C@@H](CO)N3C(=O)CN(C(=O)c4ccncc4)C[C@H]23)cc1,max activity,at 19.5 µM unless noted,-12.2% [at 5 µM]
CC(C)CNc1nc2c(cc1C(=O)NC(C)C)CCN(c1ccncn1)CC2,max activity,at 19.5 µM unless noted,-10.6% [at 5 µM]
COc1ccccc1-c1ccc([C@@H]2[C@@H](CO)N3CCCCN(C(=O)c4cccnc4)C[C@@H]23)cc1,max activity,at 19.5 µM unless noted,-4.65% [at 5 µM]
COc1ccccc1-c1ccc([C@@H]2[C@H](CO)N3CCCCN(C(=O)c4cccnc4)C[C@@H]23)cc1,max activity,at 19.5 µM unless noted,16.2%
O=C(Nc1ccccc1F)N1CCCCN2[C@H](C1)[C@H](c1ccc(/C=C/c3ccccc3)cc1)[C@@H]2CO,max activity,at 19.5 µM unless noted,13.2%
COc1ccccc1-c1ccc([C@@H]2[C@H]3CN(C(=O)c4cccnc4)CCCCN3[C@H]2CO)cc1,max activity,at 19.5 µM unless noted,9.09% [at 0.16 µM]
CCN1C(=O)CO[C@H]2CN(C(=O)c3cnc4ccccc4c3)C[C@@H]21,max activity,at 19.5 µM unless noted,-7.5% [at 0.16 µM]
Cn1cnc2c1C(C(=O)O)CN(C(=O)c1ccsc1)C2 (stereo not drawn),max activity,at 19.5 µM unless noted,-15.3% [at 10 µM]
CCn1cc(NC(=O)c2cccc(CN3C[C@@H](C)O[C@@H](C)C3)c2)nn1,max activity,at 19.5 µM unless noted,-7.36% [at 0.3 µM]
CN(C)C(=O)c1ccc2nnc3ncn(Cc4ccccc4)c3c2c1,max activity,at 19.5 µM unless noted,9.7% [at 2.6 µM]
CS(=O)(=O)N1CC(=O)N2[C@H](CO)[C@@H](c3ccc(C#Cc4ccc(F)cc4)cc3)[C@H]2C1,max activity,at 19.5 µM unless noted,15.4%
O=C(c1ccc(F)cc1)N1CC(=O)N2[C@H](CO)[C@@H](c3ccc(C#CCC4CCCC4)cc3)[C@@H]2C1,max activity,at 19.5 µM unless noted,23.3%
CS(=O)(=O)N1CC(=O)N2[C@H](C1)[C@@H](c1ccc(C#Cc3ccc(F)cc3)cc1)[C@@H]2CO,max activity,at 19.5 µM unless noted,5.83% [at 2.6 µM]
O=C(Cc1ccccn1)N1CC(=O)N2[C@H](CO)[C@@H](c3ccc(C#CCC4CCCC4)cc3)[C@@H]2C1,max activity,at 19.5 µM unless noted,18.5%
O=C(Cc1ccccn1)N1CC(=O)N2[C@H](C1)[C@H](c1ccc(C#CCC3CCCC3)cc1)[C@@H]2CO,max activity,at 19.5 µM unless noted,12.6%
O=C(Cc1ccccn1)N1CC(=O)N2[C@H](CO)[C@@H](c3ccc(C#CCC4CCCC4)cc3)[C@H]2C1,max activity,at 19.5 µM unless noted,20.5%
CS(=O)(=O)N1CCOC2C(COc3ncccn3)CCC21 (stereo not drawn),max activity,at 19.5 µM unless noted,-15% [at 0.3 µM]
CCOC(=O)c1c(C)[nH]c(-c2ccccc2)c1-c1ccccc1,max activity,at 19.5 µM unless noted,4.75% [at 10 µM]
O=C(O)c1ccc(C2C(=O)NNCC2N2CCCC2)s1 (stereo not drawn),max activity,at 0.16 µM,8.24%
same,max activity,at 19.5 µM,10.9%
Fc1cccnc1OC1COC2(CCN(Cc3ccsc3)CC2)C1 (stereo not drawn),max activity,at 19.5 µM unless noted,18.6%
C[C@@H](N)C1CCC(C(=O)Nc2ccncc2)CC1 (stereo partly drawn),max activity,at 19.5 µM unless noted,-12.3% [at 0.08 µM]
Cc1cccc(-n2ncc3c(NC4CCCCCCCCCCC4)ncnc32)c1,max activity,at 19.5 µM unless noted,8.82% [at 10 µM]
COc1ccc(C#Cc2ccc([C@H]3[C@H]4CN(C(=O)NC(C)C)CC(=O)N4[C@H]3CO)cc2)cc1,max activity,at 19.5 µM unless noted,13% [at 10 µM]
COc1ccc(C#Cc2ccc([C@@H]3[C@H]4CN(C(=O)NC(C)C)CC(=O)N4[C@H]3CO)cc2)cc1,max activity,at 19.5 µM unless noted,9.38% [at 0.6 µM]
COc1ccc(C#Cc2ccc([C@@H]3[C@H](CO)N4C(=O)CN(C(=O)NC(C)C)C[C@@H]34)cc2)cc1,max activity,at 5 µM,-8.81%
same,max activity,at 19.5 µM,-6.49%
COc1cccc(NC(=O)N2CC(=O)N3[C@@H](CO)[C@@H](c4ccc(C#CCC5CCCC5)cc4)[C@@H]3C2)c1,max activity,at 19.5 µM unless noted,9.07% [at 21 µM]
COc1cccc(NC(=O)N2CC(=O)N3[C@H](C2)[C@H](c2ccc(C#CCC4CCCC4)cc2)[C@@H]3CO)c1,max activity,at 19.5 µM unless noted,38.8% [at 21 µM]
O=C1NCC(=O)N2CCN(C(=O)Nc3cc(Cl)cc(Cl)c3)CC12 (stereo not drawn),max activity,at 19.5 µM unless noted,17.6% [at 2.6 µM]
CC(=O)N1Cc2ncn(CC3CC3)c2C(COCC2CCOCC2)C1 (stereo not drawn),max activity,at 19.5 µM unless noted,-7.3% [at 0.16 µM]
C=CCN1CCC2(CC1)CC(NCc1ccc(C)s1)c1ccccc1O2 (stereo not drawn),max activity,at 19.5 µM unless noted,5.11% [at 0.3 µM]
C/C=C/c1ccc([C@H]2[C@H]3CN(C(=O)Nc4cccc(OC)c4)CC(=O)N3[C@H]2CO)cc1,max activity,at 19.5 µM unless noted,-14.5% [at 2.6 µM]
COc1ccc(C#Cc2ccc([C@H]3[C@@H](CO)N4C(=O)CN(C(=O)NC(C)C)C[C@@H]34)cc2)cc1,max activity,at 19.5 µM unless noted,22.6%
CCCNC(=O)N1CC(=O)N2[C@H](C1)[C@@H](c1ccc(C#Cc3cccc(OC)c3)cc1)[C@@H]2CO,max activity,at 19.5 µM unless noted,8.44% [at 2.35 µM]
CCCNC(=O)N1CC(=O)N2[C@@H](CO)[C@H](c3ccc(C#Cc4cccc(OC)c4)cc3)[C@@H]2C1,max activity,at 19.5 µM unless noted,15.9%
